Laboratory results taken from PubChem BioAssay.
The source made the active and inactive calls. Unless noted, no rule for the calls is given here.

Key:
[1] = system: Wnt5a (protein binding on small-molecule microarray); experiment: Wnt5a binders on small-molecule microarray, primary screen, biophysical, 635/667 nm fluorescence (AID 1142); conditions: 635 nm fluorescence, higher = more signal;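 also: fluorescence read at 667 nm with signal to noise per printed feature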
[2] = cell viability in Huh7 cells, primary screen, cytotoxicity control for HCV replication inhibitor project, CellTiter-Glo luminescence, basal, 48 h (AID 1143); conditions: Huh7 HCV replicon, higher = more signal, called active from +8 up or from −8 down;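 also: Huh7 hepatoma cells carrying a hepatitis C replication reporter with no stimulus; test concentration not given here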
[3] = P. aeruginosa biofilm formation inhibitors, primary screen, PAO1 strain, BacTiter-Glo luminescence, LB-PBS (AID 1144); conditions: 12 h, higher = more signal
[4] = CREB reporter modulators without forskolin, primary screen, cell-based, PC12, CRE-LacZ reporter, unstimulated (AID 1145); conditions: no forskolin, luminescence, 4.5 h, higher = more signal, called active from +8 up or from −8 down
[5] = CREB reporter modulators under forskolin, primary screen, cell-based, PC12, CRE-LacZ reporter, forskolin-stimulated (AID 1146); conditions: luminescence, 4.5 h, higher = more signal, called active from +8 up or from −8 down;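 also: PC12 cells with 6xCRE LacZ reporter stimulated by forskolin 10 µM; beta-galactosidase reporter signal reflecting CREB driven transcription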
[6] = target: Streptavidin (Streptomyces avidinii) (UniProt P22629); experiment: streptavidin binders on small-molecule microarray, primary screen, artefact control for SMM compound annotation, biophysical, 635/667 nm fluorescence (AID 1147); conditions: streptavidin binding, higher = more signal;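 also: signal reflects streptavidin binding to arrayed compounds as a control protein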
[7] = small-molecule binders of probe aInhba, primary screen, biochemical, small-molecule microarray, 635/667 nm fluorescence (AID 1148); conditions: higher = more signal;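 also: score merges 667nm spot fluorescence with signal-to-noise for antibody binding to printed compounds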
Torsin-1A (Homo sapiens) [8] = target: Torsin-1A (Homo sapiens) (UniProt O14656); experiment: torsin A binders from cell lysate, primary screen, small-molecule microarray, wild-type, 635/667 nm (AID 1149); conditions: COS7 hTOR1A-WT lysate, 635 nm fluorescence, higher = more signal
Torsin-1A (Homo sapiens) [9] = target: Torsin-1A (Homo sapiens) (UniProt O14656); experiment: small-molecule binders of mutant TOR1A in lysate, primary screen, cell lysate, small-molecule microarray, COS7 lysate, 635/667 nm fluorescence (AID 1150); conditions: COS7 hTOR1A mutant lysate, 635 nm fluorescence, higher = more signal;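 also: score pools 667 nm emission and signal to noise measuring lysate protein binding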
[10] = system: Sonic hedgehog protein (Shh); experiment: small-molecule binders of Shh protein, primary screen, biochemical, small-molecule microarray, 635/667 nm fluorescence (AID 1151); conditions: small-molecule microarray binding, 635 nm fluorescence; higher = more signal;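 also: Shh protein binding to compounds spotted on small-molecule microarray slides; score combines spot fluorescence intensity with signal-to-noise across triplicate slides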

Chain of Torsin-1A (Homo sapiens) (O14656 whole entry, looked up): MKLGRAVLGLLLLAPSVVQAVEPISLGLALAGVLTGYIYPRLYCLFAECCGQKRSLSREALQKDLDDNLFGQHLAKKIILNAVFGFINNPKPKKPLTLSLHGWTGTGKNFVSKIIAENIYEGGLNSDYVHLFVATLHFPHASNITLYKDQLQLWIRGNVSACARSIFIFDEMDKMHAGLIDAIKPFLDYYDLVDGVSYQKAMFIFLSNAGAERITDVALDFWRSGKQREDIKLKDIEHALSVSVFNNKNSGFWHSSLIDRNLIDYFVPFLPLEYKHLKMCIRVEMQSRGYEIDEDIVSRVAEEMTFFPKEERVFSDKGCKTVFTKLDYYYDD
Chain of Streptavidin (Streptomyces avidinii) (P22629 whole entry, looked up): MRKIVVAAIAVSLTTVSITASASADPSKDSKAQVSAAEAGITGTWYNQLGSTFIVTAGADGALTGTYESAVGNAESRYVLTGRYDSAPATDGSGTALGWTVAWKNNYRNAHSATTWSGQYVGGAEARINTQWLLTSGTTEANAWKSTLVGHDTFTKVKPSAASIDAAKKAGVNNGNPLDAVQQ

SMILES	composite z-score [1]	z-score [2]	z-score [3]	z-score [4]	z-score [5]	composite z-score [6]	composite z-score [7]	composite z-score (Torsin-1A (Homo sapiens) [8])	composite z-score (Torsin-1A (Homo sapiens) [9])	composite z-score [10]
CC(C)CNC(=O)[C@@]1(c2ccc([N+](=O)[O-])cc2)CC(=O)N(CC23CC4CC(CC(C4)C2)C3)[C@@H]1c1ccc(CO)cc1	0.239	-4.7 (inactive)	0.677 (inactive)	-0.0888 (inactive)	-1.32 (inactive)	-0.256	-0.0442	1.16	0.395	1.04
C=CCOC(=O)[C@@H]1[C@H]2C(=O)O[C@H](c3ccccc3)[C@H](c3ccccc3)N2[C@H](c2ccc(OCCOC(=O)[C@@H]3C[C@@H]4C(=O)NCC(=O)N4[C@@H]3c3cccc(OCCO)c3)cc2)[C@@]12C(=O)Nc1ccc(I)cc12	1.02	0.0025 (inactive)	-0.0754 (inactive)	-0.545 (inactive)	-0.844 (inactive)	-0.0506	0.458	1.56	1.17	2.1
COCCOC(=O)N1C(=O)[C@@]2(c3cc(C#CCCO)ccc31)[C@H](c1ccc(O)cc1)N1[C@H](c3ccccc3)[C@H](c3ccccc3)OC(=O)[C@H]1[C@@H]2C(N)=O	0.453	-0.209 (inactive)	0.393 (inactive)	0.48 (inactive)	0.73 (inactive)	-0.656	0.0388	0.553	0.883	0.493
COCCOC(=O)N1C(=O)[C@@]2(c3cc(C#CCNC(N)=O)ccc31)[C@H](c1ccc(OCCO)cc1)N1[C@H](c3ccccc3)[C@H](c3ccccc3)OC(=O)[C@H]1[C@@H]2C(=O)N1CCc2cc(OC)c(OC)cc2C1	0.426	-0.0916 (inactive)	-1.59 (inactive)	-0.471 (inactive)	-0.644 (inactive)	0.175	-0.0136	0.0053	-0.193	0.815
CC(C)N1C(=O)C[C@@](C(=O)NCc2ccccc2)(c2ccc([N+](=O)[O-])cc2)[C@H]1c1ccc(CO)cc1	-0.214	-1.5 (inactive)	-0.936 (inactive)	1.03 (inactive)	-0.703 (inactive)	-0.939	0.0275	1.35	0.529	0.235
O=C1c2ccccc2[C@@]2(Cc3ccccc3N(Cc3ccccc3)C2=O)[C@H](c2ccc(CO)cc2)N1C1CCCCC1	0.149	0.608 (inactive)	0.0703 (inactive)	0.0924 (inactive)	0.0935 (inactive)	-0.258	-0.0933	0.177	-0.269	1.08
CC(C)(C)OC(=O)CC[C@@]1(C(=O)O)N=C(c2ccc(OCCCO)cc2)O[C@@H]1c1ccccc1N=[N+]=[N-]	0.52	0.0429 (inactive)	0.561 (inactive)	-0.183 (inactive)	-0.406 (inactive)	1.01	0.179	1.21	1.22	-0.905
COCCOC(=O)N1C(=O)[C@@]2(c3cc(C#CCNC(N)=O)ccc31)[C@H](c1ccc(O)cc1)N1[C@H](c3ccccc3)[C@H](c3ccccc3)OC(=O)[C@H]1[C@@H]2C(=O)NC[C@H](O)c1ccccc1	0.545	0.123 (inactive)	0.00448 (inactive)	-0.606 (inactive)	-0.197 (inactive)	-0.0027	0.415	0.76	0.353	1.75
C[N+](C)(C)CCCCCCNC(=O)[C@H]1C[C@H]2C(=O)N3CCC[C@H]3C(=O)N2[C@H]1c1ccc(O)cc1	-0.214	-2.61 (inactive)	-0.911 (inactive)	-0.813 (inactive)	-0.935 (inactive)	-0.715	0.0184	0.0048	0.599	1.92
[N-]=[N+]=NCc1ccccc1[C@@H]1OC(c2ccc(OCCCO)cc2)=N[C@]1(Cc1ccccc1N=[N+]=[N-])C(=O)NCc1ccccc1	0.378	-3 (inactive)	-0.433 (inactive)	-0.193 (inactive)	-1.02 (inactive)	0.942	-0.0006	0.819	0.191	1.51
Cc1ccccc1C(O)C1C=CC2C(=O)N(C)C(=O)C2N1Nc1ccccc1 (stereo not given)	0.125	0.881 (inactive)	0.149 (inactive)	-0.522 (inactive)	-0.0967 (inactive)	1.69	0.112	0.0494	0.303	-0.0269
C=C[C@H](COC(C)=O)N(Cc1ccc(OC(C)=O)c(OC)c1)S(=O)(=O)c1ccc(Br)cc1	0.714	-2.08 (inactive)	-0.569 (inactive)	0.195 (inactive)	-1.9 (inactive)	1.12	0.0219	1.85	2.14	1.75
COCCOC(=O)N1C(=O)[C@@]2(c3cc(C#CCC(C(=O)OC)C(=O)OC)ccc31)[C@H](c1ccccc1OCCO)N1[C@H](c3ccccc3)[C@H](c3ccccc3)OC(=O)[C@H]1[C@@H]2C(N)=O	0.53	-3.11 (inactive)	0.451 (inactive)	1.16 (inactive)	2.17 (inactive)	0.0558	0.137	0.402	0.689	1.52
CC(C)(C)OC(=O)CC[C@@]1(C(=O)NCCN2CCOCC2)N=C(c2ccc(OCCCO)cc2)O[C@@H]1c1ccccc1	0.739	0.256 (inactive)	0.174 (inactive)	-1.33 (inactive)	-0.998 (inactive)	1.12	0.248	0.388	-0.522	0.306
